Among all 48,000 compounds or so, about 450 (0.94%) were called active. Entries that show only a call come without a potency. Roughly 19% stayed inconclusive and do not appear here. This is one part of a sample in which actives are shown more often than they occur. Calls follow the shape of the dose curve; as a rule, active = well fitted inhibition curve with a large enough effect; inconclusive = small, poorly fitted or top-dose-only effect; inactive = no such curve, though single readings can be large or run the other way.
assay: Primary qHTS for Identification of Small Molecule Inhibitors of Huntingtin Promoter Activity; details: HEK293 HTT promoter firefly luciferase reporter (activity 0% = vehicle and -100% = no light), 24 h; series mostly up to 57.5 µM; also: nearly all actives have a fitted effect of over 50% in size
Excerpt: Assay Provider: Russell L. Margolis M.D.
Department Neurology, Johns Hopkins University School of Medicine, Baltimore, MD
Huntington's Disease (HD) is a neurodegenerative disorder caused by a CAG repeat expansion in exon 1 of huntingtin (HTT). While there are currently no disease-modifying treatments for HD, recent efforts have focused on development of nucleotide-based therapeutics to lower HTT expression. As an alternative to siRNA or oligonucleotide methods, we hypothesized that suppression of HTT expression might be accomplished by small molecules that either (1) directly decrease HTT expression by suppressing HTT promoter activity or (2) indirectly decrease HTT expression by increasing the promoter activity of HTT-AS, the gene antisense to HTT that appears to inhibit expression of HTT.
We developed and employed a high throughput screen for modifiers of HTT and HTT-AS promoter activity using luminescent reporter HEK293 cells; of the 52,041 compounds tested, we identified 898 replicable hits. We used a rigorous stepwise approach to assess compound toxicity and the capacity of the compounds to specifically lower huntingtin protein in 5 different cell lines, including HEK293 cells, HD lymphoblastoid cells, mouse primary neurons, HD iPSCs differentiated into cortical-like neurons, and HD hESCs. We found no compounds which were able to lower huntingtin without lowering cell viability in all assays, though the potential efficacy of a few compounds at non-toxic doses could not be excluded.
SEQUENCE No. (1, 2, 3, etc.); […] (e.g., Cells, Incubation, Reagent, etc.); VALUE and DESCRIPTION.
1; Reagent; 4 uL; 2,500 Hek293 luciferase reporter cells per wells
3; Compound; 23 nL; Control inhibitor / compound library
5; Reagent; 2.5 uL; Firefly Luc reagent; Dual-Glo Luciferase Reporter Assay System (Promega)
6; Time; 10 min; room temperature incubation
7; Detection; Luminescence; FLuc
NOTES (numbers refer to sequence above)
1; High-throughput screening, measuring luminescence from a Hek293 luciferase reporter, was performed in 1,536 well white-walled tissue-culture treated plates. 2,500 cells were plated in 4 µL of Opti-MEM per well using a Multidrop Combi Reagent Dispenser (ThermoFisher).
2; Assay plates were cultured for 24 hours.
3; Control inhibitor (PTC124; final concentration of 50 uM) and compound library (at final concentrations of 460 nM - 57.5 uM) were added to the assay plate using the Kalypsis Pintool Robotic System equipped with 1536 pinheads.
4; Cells were then incubated for 24 hours at 37 degrees C prior to luminescence measurements.
5; In all cases, luminescence was measured using the Dual-Glo Luciferase Reporter Assay System (Promega) following the manufacturer's instructions.
6; Room temperature incubation.
7; Luminescence signal was obtained using the PerkinElmer ViewLux plate reader. Results were normalized to vehicle control (0% activity) and zero RLU (-100% activity).
Potency is read from the fitted curve at half-maximal effect.

SMILES | Potency
CC(=O)c1ccc(NC(=O)C2CCN(S(=O)(=O)c3c(C)noc3/C=C/c3ccc(C)cc3)CC2)cc1 | inactive
Cc1ccc(Oc2c(C(F)(F)F)oc3c(CN4CCCCC4)c(O)ccc3c2=O)cc1 | inactive
CC(=O)c1cccc(Nc2ccc3cc(S(=O)(=O)N4CCC(C)CC4)ccc3n2)c1 | inactive
CCS(=O)(=O)N1CCc2cc(C(=O)NCc3ccc(C)cc3)ccc21 | inactive
Cc1cccc(C(=O)NCCc2nc3ccccc3n2Cc2ccccc2Cl)c1 | inactive
COC(=O)c1ccccc1NC(=O)c1cnn(-c2ccc(F)cc2)c1-n1cccc1 | inactive
Cc1sc(C2C(C#N)=C(N)N(c3cccc(Cl)c3)C3=C2C(=O)CCC3)cc1CN1CCOCC1 (stereo not given) | inactive
CCCCN(CC)CCCNC(=O)c1nn(C)c2c1CS(=O)(=O)c1ccccc1-2 | inactive
COc1ccc2c(c1)C=C(C(=O)NCc1cc(Br)ccc1OC)CO2 | inactive
COc1cc(NS(=O)(=O)c2ccc3c(c2)OCC(C(=O)N2CCCC2)O3)cc(OC)c1 (stereo not given) | 14.1 µM (active)
COC(=O)c1cc(NC(=O)c2sc3ccccc3c2Cl)cc(C(=O)OC)c1 | inactive
CCCCC(=O)OC1=CN(Cc2ccccc2)S(=O)(=O)c2ccccc21 | inactive
CC(=O)N1CCCc2cc(S(=O)(=O)Nc3ccc(Cl)cc3F)ccc21 | inactive
O=C(NCc1ccc(F)cc1)c1ccc2nc(N3CCCCC3)sc2c1 | 8.91 µM (active)
Cc1cccc(N2CCN(C(=O)c3ccc(Nc4nc5ccccc5n5nnnc45)cc3)CC2)c1C | inactive
CSc1nc(-c2ccc(F)cc2)nc2c1Cc1c(CO)cnc(C)c1O2 | inactive
CCCCCn1c(=O)[nH]c2cc(C(=O)Nc3cc(C)cc(C)c3)ccc2c1=O | inactive
CCc1ccc(CN(Cc2ccco2)C(=O)COc2ccc(Cl)c(C)c2)cc1 | inactive
Cc1cc(NC(=O)CSc2ncc(C(=O)Nc3ccc(Cl)cc3)c(=O)n2C)no1 | inactive
COC(=O)c1ccc(OC)c(Cn2c(=O)n(Cc3ccccc3)c(=O)c3c2c2cc(OC)ccc2n3C)c1 | inactive
Cc1ccc(CNC(=O)CCc2c(C)nc3nc(CNC(=O)OC(C)(C)C)nn3c2C)cc1 | inactive
CCN(CCCNC(=O)c1cc2c(=O)n(CC)c3ccccc3c2s1)Cc1ccccc1 | inactive
O=C(O)c1ccc(Cn2c(SCc3ccc(F)cc3)nc3ccncc32)cc1 | inactive
O=C(Nc1cccc(-c2nc3ccccc3o2)c1)c1cccc(Br)c1 | inactive
CCOC(=O)c1oc2ccc(S(=O)(=O)n3nc(-c4ccccc4OC)cc3N)cc2c1C | 12.6 µM (active)
CCCCNC(=O)CSc1nc2cc3c(cc2c(=O)n1CCCCCC(=O)NCc1ccc2c(c1)OCO2)OCO3 | inactive
Cc1cccc(N2CCN(C(=O)c3oc(=O)c4ccccc4c3-c3ccccc3)CC2)c1C | inactive
CCOc1ccc(NC(=O)C2CCN(S(=O)(=O)c3cc(-c4noc(C)n4)ccc3C)CC2)cc1 | inactive
CCc1ccccc1NC(=O)Cn1c(=O)n(CC2CCC(C(=O)NCCc3ccccc3)CC2)c(=O)c2ccccc21 (stereo not given) | inactive
Cc1ccc2c(=O)c(C(=O)c3ccc(Cl)cc3)cn(CC(=O)NC3CCCCC3)c2n1 | inactive

Reference: PubChem BioAssay AID1508623 (National Center for Advancing Translational Sciences (NCATS), 2021)
